The record followed here is PubChem BioAssay (NCI).

Where “and” joins values, the source holds several entries; their conditions need not be identical. Equal values may be shown once. Compounds without any hit were thinned out: in the full panel of roughly 83,000, 20% have a hit.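 The endpoint reported here, percent growth, reads 100 for growth as untreated, 0 for no net growth and -100 for all cells dead.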 Unmarked numbers belong to inactive results. Calls of active or inactive are those of the source. Rule for the calls: active = growth percent below 10; inactive = the rest.

The subject of the assay is HL-60(TB) leukemia. The experiment in a line: NCI-60 one-dose screen, 48 h (100 = growth as untreated, 0 = no growth, -100 = all killed). The note with it: 10 µM unless noted.
`O=C(Nc1ccc(-n2ccc3c(NC(=O)c4ccccc4)nccc32)cc1)Nc1cccc(C(F)(F)F)c1`: the growth was 63.8%.
As for `COc1ccc(C2NC(=O)Nc3ccccc32)c(OC)c1` (configuration not stated), the growth is 93.2%.
To `Cc1nc2ncccc2nc1Nc1ccc(S(=O)(=O)Nc2cncs2)cc1` belongs 109%; to `CC(=O)NCC(=O)N1[C@@H]2CC[C@H]1c1ccc(Nc3ncc(C(F)(F)F)c(NC4CCC4)n3)cc12`, 11.8% [2.5 µM].
To `CC1=C(C#N)C(C)(C)C(C#N)=C(C)N1` belongs 98.6%; to `O=c1c(CNc2ccc(S(=O)(=O)Nc3nccs3)cc2)coc2ccccc12`, 89.6%.
To `CC1(O)CC(c2nc(-c3ccc4ccc(-c5ccccc5)nc4c3)c3c(N)nccn23)C1` (configuration not stated) belongs 17.5%; to `CC(C)(C)NC(C1=CC(C)(C)c2ccccc2C1=O)c1ccccc1` (configuration not stated), -45.2% (active); to `COc1ccc2nc3ccccc3c(NCCNCCO)c2c1`, 6.15% (active).
As for `N#Cc1cnn2c(-c3ccc(Cl)cc3)nc(NC3CC3)nc12`, the growth is 98.2%.
To `N=C1C(c2nc(-c3ccc(Br)cc3)cs2)=C(O)CN1Cc1cccnc1` belongs 72.4%; to `CCCCCCCCCCCCN1CCCC(C)C1` (configuration not stated), 55.6%.
The figure for `NC1=NN(c2ccccc2)C(=O)/C1=C/c1ccc(Cl)cc1` is 104%.
On to `c1ccc(NCc2ccc3c(c2)OCO3)cc1`, for which the growth was 94.6% and 96.1%.
As to `O=C1C=CC(=O)N1c1ccccn1`, the growth was 55.7%.
Consider `CCCC1(CN2c3ccccc3Sc3ccc(Cl)cc32)CCN(CC)C1` (configuration not stated), for which the growth was 31.8%.
The figure for `O=C1CC(=O)N(C(=O)c2nn(-c3ccc(Cl)cc3)cc2O)N1` is 4.53% (active); for `COc1ccc(-c2nnc(SCC(=O)Nc3ccc(C(=O)/C=C/c4ccccc4)cc3)n2-c2ccccc2)cc1OC` it is 65.3%; for `O=C(NCCc1nccs1)c1cnc2c(S)cccc2c1` it is 16.6%.
The figure for `NC(=O)c1cc(Cl)ccc1NC(=O)c1ccccc1-c1ccccc1` is 1.29% (active).
The figure for `CCOC(=O)c1c2c(n3ccc(C)cc13)C(=O)c1ccccc1C2=O` is 76.1%; for `COc1ccc(/C=C/C(=O)Nc2cccnc2Nc2ccc(F)cc2)cc1` it is 84.3%.
`O=C1OC(c2nc3ccccc3s2)=C/C1=C\c1ccc(O)cc1`: the growth was 98.2%.
The figure for `Cc1ccc(/C=C2\CN(Cc3cn(CCNc4ccnc5cc(Cl)ccc45)nn3)C/C(=C\c3ccc(C)cc3)C2=O)cc1` is -28.8% (active).
`CN1CCN(CCCOc2ccc3nc(Nc4ccc(C(F)(F)F)c(Cl)c4)ccc3c2)CC1`: the growth was 12.5%.
To `Nc1nccc2c1ccn2-c1ccc(NC(=O)Nc2cccc(C(F)(F)F)c2)cc1` belongs 117%.
The figure for `COc1cc(NC(C)CCCN2C(=O)c3ccccc3C2=O)c2ncccc2c1OC` (configuration not stated) is -96.9% (active).
